This is an account of results in PubChem BioAssay (Tox21).

A short description of experiment [1]: qHTS assay for small molecules that induce genotoxicity in human embryonic kidney cells expressing luciferase-tagged ATAD5 (AID 651632). Note: nearly all actives have a fitted effect of over 15% in size. Note: potency is the fitted concentration of half-maximal effect. The procedure, abridged:
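Increased luciferase signal from ATAD5-tagged reporter cells indicates DNA-damage-driven ATAD5 induction. HEK293T cells are treated for 16 hr at 37C before detection with Amplite.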

The nature of experiment [2]: qHTS assay for small molecule agonists of the p53 signaling pathway - cell viability (AID 651633; calls by dose curve; note: nearly all actives have a fitted effect of over 30% in size; note: potency is the fitted concentration of half-maximal effect). The procedure, abridged: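 Viability counter-read: CellTiter-Glo luminescence (30 min, room temperature) in the same p53RE-bla plates. These plates had been exposed to compounds for 16 h at 37 C.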
Experiment [3] in a line: qHTS assay for small molecules that induce genotoxicity in human embryonic kidney cells expressing luciferase-tagged ATAD5 - cell viability (AID 651634; calls by dose curve; note: nearly all actives have a fitted effect of over 25% in size; note: potency is the fitted concentration of half-maximal effect). In a few lines:
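Cytotoxicity counterscreen in HEK293T cells bearing an ATAD5-luciferase reporter: live-cell protease activity measured by CellTiter-Fluor fluorescence after 15.5 hr compound exposure.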

Experiment [4] is described as follows: qHTS assay for small molecule disruptors of the mitochondrial membrane potential - cell viability (AID 720634; calls by dose curve; note: nearly all actives have a fitted effect of over 20% in size; note: potency is the fitted concentration of half-maximal effect). In a few lines: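 After overnight attachment at 37 C, HepG2 cells received compound or DMSO vehicle for 1 hr. Viability is then taken from ATP-driven luminescence following a 30 min room-temperature CellTiter-Glo step.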
Experiment [5] is described as follows: qHTS assay for small molecule disruptors of the mitochondrial membrane potential (AID 720635). Note: potency is the fitted concentration of half-maximal effect. The procedure, abridged:
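Mitochondrial membrane potential tracked with Mito-MPS dye, red aggregates (ex 540/em 590 nm) against green monomers (ex 490/em 535 nm). Compound treatment 1 hr at 37C, dye 30 min in HepG2.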

Experiment [6] is described as follows: qHTS assay to test for compound auto fluorescence at 590 nm (red) in HepG2 cells (AID 720674). The procedure, abridged:
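1 hr compound incubation on HepG2 cells, 37 C, 5% CO2; plate read ex 540 nm / em 590 nm; intensities reported as Rose Bengal sodium equivalents.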

A short description of experiment [7]: qHTS assay to test for compound auto fluorescence at 535 nm (green) in HepG2 cells (AID 720675).
Experiment [8] in a line: qHTS assay to test for compound auto fluorescence at 460 nm (blue) in HEK293 cells (AID 720678). The procedure, abridged:
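Intrinsic compound fluorescence is recorded in live HEK293 cultures after overnight incubation at 37C, 5% CO2, using excitation 405 nm and emission 460 nm. Values are referenced to triamterene.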

Experiment [9] can be described thus: qHTS assay to test for compound auto fluorescence at 590 nm (red) in HEK293 cells (AID 720679). In a few lines:
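Red autofluorescence, HEK293 cells: 2,000 cells/well; attach 4-5 hr 37C; add 23 nL cpd or DMSO; incubate o/n 37C 5% CO2; read Ex540/Em590; Rose Bengal sodium reference.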

Experiment [10] can be described thus: qHTS assay to test for compound auto fluorescence at 535 nm (green) in HEK293 cells (AID 720680).
A short description of experiment [11]: qHTS assay to test for compound auto fluorescence at 460 nm (blue) in HEK293 cell free culture (AID 720681). In a few lines: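 Blue fluorescence (Ex 405/Em 460 nm, triamterene-equivalent) was read immediately after pin transfer of compound or DMSO into medium (DMEM, 10% FBS) without cells.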
A short description of experiment [12]: qHTS assay to test for compound auto fluorescence at 535 nm (green) in HEK293 cell free culture (AID 720682). The procedure, abridged: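 Intrinsic compound fluorescence is measured in culture medium containing 10% FBS, with excitation at 485 nm and detection at 535 nm, referenced to fluorescein.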
Experiment [13] in a line: qHTS assay to test for compound auto fluorescence at 590 nm (red) in HEK293 cell free culture (AID 720683). In a few lines: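 Red-channel autofluorescence of compounds in culture medium (DMEM, 10% FBS), no cells, measured at 540/590 nm. Rose Bengal sodium is the reference fluorophore for equivalence.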
Experiment [14] is described as follows: qHTS assay to test for compound auto fluorescence at 590 nm (red) in HepG2 cell free culture (AID 720684). The procedure, abridged:
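Steps: dispense MEM/10% FBS medium, no cells; pin compound or DMSO vehicle; read red channel, Ex/Em 540/590 nm. Output given as Rose Bengal sodium equivalents.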

Experiment [15] in a line: qHTS assay to test for compound auto fluorescence at 460 nm (blue) in HepG2 cell free culture (AID 720685). The procedure, abridged:
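Compound (23 nL) or DMSO pinned into cell-free MEM with 10% FBS; blue fluorescence read at 405/460 nm excitation/emission, expressed as auto-fluorescence equivalency to triamterene.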

A short description of experiment [16]: qHTS assay to test for compound auto fluorescence at 535 nm (green) in HepG2 cell free culture (AID 720686).
A short description of experiment [17]: qHTS assay to test for compound auto fluorescence at 460 nm (blue) in HepG2 cells (AID 720687). In a few lines:
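Blue-channel autofluorescence (Ex/Em 405/460 nm, triamterene-equivalent) was measured after 1 hr compound exposure at 37 C, 5% CO2. Cells were HepG2, plated overnight at 37 C in MEM plus 10% FBS.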

Experiment [18] concerns the target Glucocorticoid receptor (Homo sapiens) (UniProt P04150). Nature of the experiment: qHTS assay to identify small molecule agonists of the glucocorticoid receptor (GR) signaling pathway (AID 720691; active = well fitted activation curve with a large enough effect in the signal ratio in the repeat runs, not every such curve was filed as active; the % refers to the signal ratio). The procedure, abridged: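 Agonist mode in a HeLa line carrying a GRE-controlled beta-lactamase reporter. Compounds act for 18 h at 37 C before a 2 h room-temperature FRET substrate step and fluorescence reading.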

The nature of experiment [19]: qHTS assay for small molecule agonists of the p53 signaling pathway (AID 651631; calls by dose curve; note: nearly all actives have a fitted effect of over 15% in size; note: potency is the fitted concentration of half-maximal effect). In a few lines:
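Fluorescence intensity from cleaved LiveBLAzer B/G substrate (2 h, room temperature) served as the signal. Beforehand, HCT-116 reporter cells bearing p53 response elements were treated 16 h at 37 °C with DMSO-dissolved compounds.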

Experiment [20] deals with Glucocorticoid receptor (Homo sapiens) (UniProt P04150). Briefly: qHTS assay to identify small molecule antagonists of the glucocorticoid receptor (GR) signaling pathway (AID 720692; active = well fitted inhibition curve with a large enough effect in the signal ratio in the repeat runs, not every such curve was filed as active; the % refers to the signal ratio). In a few lines:
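Cells plated, rested 4 h at 37 C/5% CO2; compounds in DMSO pin-transferred; dexamethasone added to 5 nM final; 18 h at 37 C; B/G FRET substrate added, 2 h room temperature; fluorescence measured.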

“And” between values parts separate entries of the source, which are not always exact repeats. Equal values may be shown once. Results filed as inconclusive are left out. The source made the active and inactive calls. Unless noted, calls come from the whole dose curve; as a rule, active = well fitted curve in the direction sought with a large enough effect in the repeat runs; inconclusive = weak or mixed curves; inactive = no such curve, though single readings can be large; an effect the other way counts as inactive or inconclusive.

Sequence of Glucocorticoid receptor (Homo sapiens) (P04150 whole entry, looked up): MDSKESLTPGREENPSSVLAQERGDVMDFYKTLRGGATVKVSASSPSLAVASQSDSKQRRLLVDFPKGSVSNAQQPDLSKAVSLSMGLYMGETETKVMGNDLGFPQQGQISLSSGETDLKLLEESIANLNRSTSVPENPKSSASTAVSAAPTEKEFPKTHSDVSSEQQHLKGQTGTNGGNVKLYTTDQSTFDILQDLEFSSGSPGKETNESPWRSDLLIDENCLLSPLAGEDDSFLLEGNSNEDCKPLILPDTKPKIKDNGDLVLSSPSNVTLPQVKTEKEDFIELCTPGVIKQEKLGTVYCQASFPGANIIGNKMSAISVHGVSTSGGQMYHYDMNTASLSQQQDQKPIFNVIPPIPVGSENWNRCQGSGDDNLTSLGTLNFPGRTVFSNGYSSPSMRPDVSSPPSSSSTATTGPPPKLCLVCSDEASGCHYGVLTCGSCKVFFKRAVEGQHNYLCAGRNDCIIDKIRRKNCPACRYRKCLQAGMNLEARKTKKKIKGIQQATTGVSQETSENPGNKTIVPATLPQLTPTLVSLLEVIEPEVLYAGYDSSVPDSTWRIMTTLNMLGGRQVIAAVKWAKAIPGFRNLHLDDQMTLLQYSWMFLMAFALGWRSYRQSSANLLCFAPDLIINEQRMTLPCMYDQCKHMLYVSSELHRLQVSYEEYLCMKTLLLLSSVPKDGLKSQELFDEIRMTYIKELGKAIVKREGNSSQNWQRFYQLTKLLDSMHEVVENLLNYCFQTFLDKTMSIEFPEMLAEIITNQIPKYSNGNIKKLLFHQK

With `N#Cc1nn(-c2c(Cl)cc(C(F)(F)F)cc2Cl)c(N)c1S(=O)C(F)(F)F` (stereo unspecified), the Potency entry in [1], in [2], in experiment [3], in [8], in experiment [11] and in experiment [15] was “inactive” in each case. Also, the Potency result in experiment [17] was “inactive”. Further, the Potency is 10.6 µM (active) and 1.54 µM (active) in [4]; 5.31 µM (active) and 1.54 µM (active) in [5]. Moreover, the molecule was called inactive in experiment [6], in experiment [7], in experiment [9], in experiment [10], in experiment [12] and in experiment [13]. The outcome in experiment [14], in experiment [16] and in experiment [18] was inactive.
Consider `S=c1[nH]c2ccccc2[nH]1`, for which the Potency entry in experiment [19], in experiment [2], in experiment [3], in experiment [4], in [5] and in experiment [8] was “inactive” throughout. The Potency entry in experiment [11], in [15], in experiment [17] and in experiment [20] was “inactive” in each case. In addition, the outcome in [6], in experiment [7], in [9], in experiment [10], in experiment [12] and in experiment [13] was inactive. The result in experiment [14], in experiment [16] and in [18] was inactive.
As for `COC(=O)Nc1nc2ccccc2[nH]1`, the Potency in experiment [19] is 7.7 µM (active) and 13.7 µM (active). The Potency entry in [1], in [2], in [3], in experiment [4], in experiment [8] and in experiment [11] was “inactive” throughout. The Potency entry in experiment [15], in [17] and in experiment [20] was “inactive” throughout. Also, the call in [6], in experiment [7], in experiment [9], in [10], in [12] and in [13] was inactive. For the same molecule, the outcome in experiment [14], in experiment [16] and in experiment [18] was inactive.
On to `O=C1Nc2ccc(Cl)cc2C(c2ccccc2)=NC1O` (stereo unspecified), for which the Potency result in [19], in experiment [1], in [2], in [3], in experiment [4] and in [8] was “inactive” each time. The Potency result in [11], in [15] and in experiment [17] was “inactive” in each case. The molecule was classed as inactive in [6], in experiment [7], in experiment [9], in experiment [10], in experiment [12] and in experiment [13]. In addition, the result in [14] was inactive.
Take `C=C(C)C#N`: the Potency entry in experiment [19], in experiment [1], in [2], in experiment [3], in [8] and in experiment [11] was “inactive” each time. The Potency result in experiment [15] and in experiment [17] was “inactive” in each case. Moreover, the call in [6], in [7], in experiment [9], in experiment [10], in experiment [12] and in experiment [13] was inactive. Besides, the molecule was called inactive in experiment [14].
Consider `C=CC(=O)OCC(CC)(COC(=O)C=C)COC(=O)C=C`, for which the Potency is 7.04 µM (active) in experiment [1]; 35.3 µM (active) in [2]; 15.8 µM (active) and 19.3 µM (active) in experiment [3]; 62.8 µM (active) in experiment [5]. Moreover, the Potency entry in experiment [4], in experiment [8], in experiment [11], in experiment [15] and in [17] was “inactive” throughout. The outcome in [6], in experiment [7], in experiment [9], in experiment [10], in [12] and in experiment [13] was inactive. Also, the molecule was classed as inactive in experiment [14] and in experiment [16].
For the molecule `Clc1cccc(C(Cl)(Cl)Cl)n1`, the Potency entry in experiment [19], in experiment [1], in [2], in [3], in experiment [4] and in experiment [8] was “inactive” in each case. The Potency entry in experiment [11], in experiment [15] and in experiment [17] was “inactive” each time. Also, the molecule was classed as inactive in [6], in experiment [7], in [9], in [10], in [12] and in experiment [13]. Further, the result in [14] and in experiment [16] was inactive.
